BoNT F protease = blocks Botulinum neurotoxin F light chain protease | AID 588497 | Multiplex microsphere protease cleavage assay, flow cytometry | actives 0.22% (n = 360,000) | inhibition, % at 10 µM; in the data active means inhibition above about 35%, passing the limit was not always enough; inconclusive means no clear call, values can overlap the other calls; further: plate controls were buffer without enzyme for full effect and enzyme alone for no effect
PfHsp40 rescue = rescue of PfHsp40-mediated yeast toxicity; S. cerevisiae expressing PfHsp40, growth rescue, ATP luminescence; actives 0.68% (n = 340,000); growth rescue, % at 12.5 µM; in the data active means growth rescue above about 28%, passing the limit was not always enough; inconclusive means no clear call, values can overlap the other calls;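 further: yeast W303a lacking pdr1 and pdr3 grown in galactose medium; growth measured after three days at 30 °C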
MazEF act = MazEF (E. coli) toxin RNase activation | P0AE70 | FAM/BHQ RNA-DNA oligo cleavage fluorescence, 5 h | activation, % at 20 µM | actives 0.32% (n = 350,000) | AID 504720; in the data active means activation above about 50%
BoNT A protease = inhibitors of Botulinum neurotoxin A light chain protease. multiplex microsphere protease substrate cleavage, flow cytometry. AID 588499. inhibition, % at 10 µM. actives 0.17% (n = 360,000); further: plate controls were buffer without enzyme for full effect and enzyme alone for no effect
Autofluor counter = flagged as autofluorescent in microsphere protease counterscreen; compound autofluorescence counterscreen, microsphere flow cytometry; hits give high values; fluorescence intensity (no concentration beside the values); actives 3.1% (n = 360,000); in the data active means fluorescence intensity above about 16000; inconclusive means no clear call, values can overlap the other calls
Anthrax LF prot = inhibitors of Bacillus anthracis lethal factor protease. P15917. multiplex microsphere protease cleavage assay, LF. inhibition, % at 10 µM. actives 0.12% (n = 360,000). AID 588501; further: plate controls were buffer without enzyme for full effect and enzyme alone for no effect
Target sequence (P15917 whole entry, looked up): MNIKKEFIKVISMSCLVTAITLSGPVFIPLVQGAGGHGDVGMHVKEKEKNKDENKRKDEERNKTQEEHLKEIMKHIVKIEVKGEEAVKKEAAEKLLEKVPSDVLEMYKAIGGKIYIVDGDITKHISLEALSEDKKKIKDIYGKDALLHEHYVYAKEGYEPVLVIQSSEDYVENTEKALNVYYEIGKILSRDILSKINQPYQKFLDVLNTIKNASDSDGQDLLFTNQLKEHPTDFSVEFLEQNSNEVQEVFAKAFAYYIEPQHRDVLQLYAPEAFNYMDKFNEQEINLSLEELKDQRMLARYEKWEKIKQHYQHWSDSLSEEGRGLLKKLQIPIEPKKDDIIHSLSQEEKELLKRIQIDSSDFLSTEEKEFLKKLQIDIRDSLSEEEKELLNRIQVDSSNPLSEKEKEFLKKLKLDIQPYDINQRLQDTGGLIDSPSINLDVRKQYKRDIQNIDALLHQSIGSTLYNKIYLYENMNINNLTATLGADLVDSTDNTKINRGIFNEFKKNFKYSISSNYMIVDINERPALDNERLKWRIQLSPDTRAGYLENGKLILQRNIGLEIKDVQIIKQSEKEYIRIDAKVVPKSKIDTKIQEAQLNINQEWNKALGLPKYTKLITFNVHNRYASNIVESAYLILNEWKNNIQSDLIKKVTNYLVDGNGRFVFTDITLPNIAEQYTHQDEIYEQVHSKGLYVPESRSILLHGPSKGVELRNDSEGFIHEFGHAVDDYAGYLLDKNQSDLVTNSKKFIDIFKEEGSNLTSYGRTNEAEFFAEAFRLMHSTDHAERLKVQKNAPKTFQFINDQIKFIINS
An asterisk follows results filed as active. Only some compounds are listed: those with a hit (about 4.3% of all), similar ones and a draw of the others. Unless noted, no stated cut-off is given here; in the data, active means inhibition above about 30%; inconclusive means no clear call, values can overlap the other calls; inactive means below that.

What do the screens show for `COc1ccc(NC(=O)c2ccc(NC(=O)c3cccnc3)cc2)cc1`?
BoNT F protease: 1; MazEF act: -7; BoNT A protease: 0; Autofluor counter: 3732; Anthrax LF prot: 0

What do the screens show for `Cc1cccc(/C=C(\C#N)C(=O)Nc2ccccn2)c1`?
BoNT F protease: 5; PfHsp40 rescue: 0; MazEF act: -16; BoNT A protease: 1; Autofluor counter: 5296; Anthrax LF prot: 1

What do the screens show for `CCc1ccccc1N1CCN(S(=O)(=O)c2cc(OC)ccc2OC)CC1`?
BoNT F protease: -2; PfHsp40 rescue: 0; MazEF act: -2; BoNT A protease: inconclusive; Autofluor counter: 23647*; Anthrax LF prot: -6

How did COc1ccc(CN2CCC(=O)NC2=O)cc1 do in these assays?
BoNT F protease: -4; PfHsp40 rescue: -1; MazEF act: 1; BoNT A protease: -6; Autofluor counter: 25338*; Anthrax LF prot: 0

What do the screens show for `Oc1ccc(Cl)cc1CNCC1CCCO1` (stereo not drawn)?
BoNT F protease: -7; PfHsp40 rescue: -1; MazEF act: -2; BoNT A protease: -4; Autofluor counter: 20694*; Anthrax LF prot: -2

How did CCCCCC(=O)N(Cc1ccccc1)c1c(N)n(CCOC)c(=O)[nH]c1=O do in these assays?
BoNT F protease: -67; PfHsp40 rescue: 1; MazEF act: 1; BoNT A protease: -33; Autofluor counter: inconclusive; Anthrax LF prot: -9

What do the screens show for `CSc1ccc(S(=O)(=O)NC2CCCCCC2)cc1`?
BoNT F protease: -24; PfHsp40 rescue: 67*; MazEF act: 1; BoNT A protease: -1; Autofluor counter: 5863; Anthrax LF prot: 3

Results for CC(=O)Nc1ccc(S(=O)(=O)N(C)CC(=O)OCC(=O)Nc2cc(C)on2)cc1 ?
PfHsp40 rescue: -2; MazEF act: 0

What do the screens show for `CC(C)OC(=O)c1nn2c(C(F)(F)F)cc(-c3ccc(Br)o3)nc2c1Br`?
BoNT F protease: 10; PfHsp40 rescue: 0; MazEF act: 351*; BoNT A protease: 9; Autofluor counter: 20340*; Anthrax LF prot: 1

Results for CCOC(=O)C1CN(C(=O)OCC)CC1=NNC(N)=O (stereo not drawn) ?
BoNT F protease: 1; MazEF act: -7; BoNT A protease: 0; Autofluor counter: 3715; Anthrax LF prot: 2

Results for Cc1ccc(N(CC(=O)NCc2ccccc2)S(=O)(=O)c2c(C)noc2C)cc1 ?
BoNT F protease: 5; PfHsp40 rescue: -1; MazEF act: 5; BoNT A protease: 1; Autofluor counter: 5204; Anthrax LF prot: 0

Results for COc1ccc(NC(=O)N2CCCCCC2)cc1OC ?
BoNT F protease: -2; PfHsp40 rescue: -1; MazEF act: 6; BoNT A protease: -1; Autofluor counter: 5720; Anthrax LF prot: -5

How did COc1ccc2cnn(-c3ccc(OC(F)(F)F)cc3)c(=O)c2c1OC do in these assays?
PfHsp40 rescue: 10; MazEF act: 10

What do the screens show for `CCOC(=O)C1=C(O)c2ccccc2C(=O)/C1=C\c1ccc(CC)cc1`?
BoNT F protease: 3; PfHsp40 rescue: 0; MazEF act: 25; BoNT A protease: 6; Autofluor counter: 21598*; Anthrax LF prot: -3

What do the screens show for `COc1cccc(CNc2nc3cc(-c4cnn(Cc5ccccc5)c4)sc3c(=O)n2C)c1`?
BoNT F protease: -4; BoNT A protease: 0; Autofluor counter: 3945; Anthrax LF prot: -4

Results for CCC(CC)NC(=O)COC(=O)c1ccc(NS(=O)(=O)c2ccc3c(c2)OCCO3)cc1 ?
BoNT F protease: -6; PfHsp40 rescue: 1; MazEF act: 0; BoNT A protease: inconclusive; Autofluor counter: 23057*; Anthrax LF prot: -5

How did COCCOC(=O)c1c(C)n(C)c2ccc(OC(=O)N(C)C)cc12 do in these assays?
BoNT F protease: -4; PfHsp40 rescue: -2; MazEF act: -1; BoNT A protease: -1; Autofluor counter: 22829*; Anthrax LF prot: 0

How did CC(=O)c1ccc(NC(=O)CSCCO)cc1 do in these assays?
BoNT F protease: -1; PfHsp40 rescue: -1; MazEF act: -1; BoNT A protease: 0; Autofluor counter: 19947*; Anthrax LF prot: -5

How did Cc1cccc(NC(=S)NNC(=O)c2csc3c2CCCC3)c1 do in these assays?
BoNT F protease: -6; PfHsp40 rescue: 141*; MazEF act: 6; BoNT A protease: -4; Autofluor counter: 16967*; Anthrax LF prot: -2

What do the screens show for `CC(C)(C)c1ccc(C(=O)NNC(=O)CCC(=O)Nc2ccccc2)cc1`?
BoNT F protease: 1; PfHsp40 rescue: -1; MazEF act: 1; BoNT A protease: 0; Autofluor counter: 5594; Anthrax LF prot: 4

How did O=C(NNC(=O)c1ccccc1Br)c1cnccn1 do in these assays?
BoNT F protease: 1; PfHsp40 rescue: 0; MazEF act: -2; BoNT A protease: -1; Autofluor counter: 4083; Anthrax LF prot: -8

Results for CCCCCCOC(=O)CCc1c(C)nc(N)[nH]c1=O ?
BoNT F protease: 2; PfHsp40 rescue: -1; MazEF act: 0; BoNT A protease: 0; Autofluor counter: 3391; Anthrax LF prot: -2

What do the screens show for `CC(C)COc1ccc(-c2nnc(-c3ccncc3)o2)cc1`?
BoNT F protease: -11; PfHsp40 rescue: 0; MazEF act: 5; BoNT A protease: -4; Autofluor counter: 17655*; Anthrax LF prot: -2

Results for c1ccc(-c2nnc(-c3ccco3)n2-c2ccccc2)cc1 ?
BoNT F protease: 9; PfHsp40 rescue: 1; MazEF act: 0; BoNT A protease: -1; Autofluor counter: 4185; Anthrax LF prot: -10

Results for Cn1c(SCc2nc(-c3ccc(Cl)cc3)no2)nnc1-c1cccs1 ?
BoNT F protease: 1; PfHsp40 rescue: 0; MazEF act: -9; BoNT A protease: 2; Autofluor counter: 15475; Anthrax LF prot: -2

What do the screens show for `NS(=O)(=O)c1cccc(NC(=O)Cn2cnc3ccccc3c2=O)c1`?
BoNT F protease: 2; PfHsp40 rescue: 1; MazEF act: 0; BoNT A protease: 3; Autofluor counter: 20676*; Anthrax LF prot: -4

What do the screens show for `CCN(CC)S(=O)(=O)c1cccc(-c2nnc(SC(C)C(=O)NCCC3=CCCCC3)o2)c1` (stereo not drawn)?
BoNT F protease: 2; PfHsp40 rescue: 1; MazEF act: -1; BoNT A protease: 2; Autofluor counter: 22080*; Anthrax LF prot: 0

How did CCC(=O)N1CCN(c2cc(N3CCCC3)c(F)cc2[N+](=O)[O-])CC1 do in these assays?
BoNT F protease: -1; PfHsp40 rescue: 1; MazEF act: 8; BoNT A protease: 0; Autofluor counter: 3967; Anthrax LF prot: -2
